12-LOX inh: inhibitors of human 12S-lipoxygenase ALOX12; P18054; purified 12hLO, xylenol orange hydroperoxide absorbance; Potency, µM (highest dose often 108 µM), inactives show at the top dose activity change, negative = inhibition, hits mostly inhibitors; actives 1.1% (n = 580,000); further: potency means the concentration at half of the fitted maximal effect; on the % scale 0 is the no-effect control and ±100 the full control effect
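Purified human 12hLO (150 nM final) in 25 mM Hepes, 0.01% Triton X-100, pH 7.0 was preincubated 15 min at room temperature with compound. Then 40 uM arachidonic acid was added, 30 min. Hydroperoxide was read by Fe-XO absorbance ratio 573/405 nm.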
PI5P4K alpha inh: inhibitors of human PI5P4K alpha. actives 1.2% (n = 330,000). max response, %. PI5P4Kalpha enzyme, ADP-Glo luminescence, 60 min; hits give low values. AID 652105; active means max response of -50% or lower; inconclusive means between -30% and -50%; inactive means -30% or higher; further: value at the top dose of about 77 µM; on the % scale 0 is the no-effect control and ±100 the full control effect
Target sequence (P48426 whole entry, looked up): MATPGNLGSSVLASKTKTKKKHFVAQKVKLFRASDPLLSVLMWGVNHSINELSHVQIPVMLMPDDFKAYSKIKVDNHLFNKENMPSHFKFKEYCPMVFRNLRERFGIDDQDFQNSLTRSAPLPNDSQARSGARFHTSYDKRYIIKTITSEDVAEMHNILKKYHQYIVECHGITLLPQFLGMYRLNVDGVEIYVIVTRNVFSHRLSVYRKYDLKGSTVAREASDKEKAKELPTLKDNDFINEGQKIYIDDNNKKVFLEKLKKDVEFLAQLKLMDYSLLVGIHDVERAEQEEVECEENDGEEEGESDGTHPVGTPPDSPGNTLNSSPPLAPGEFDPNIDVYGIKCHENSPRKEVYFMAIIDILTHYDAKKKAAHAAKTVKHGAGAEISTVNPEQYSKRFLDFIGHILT
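Quantitative HTS of the MLSMR library against PI5P4Kalpha with substrate. ATP added last at 5 microM final; room temperature, 60 minutes. Remaining ATP depleted, ADP converted and read as luminescence.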
POLB inh: DNA polymerase beta (human) inhibition. P06746. Pol beta primer extension/strand displacement, fluorescence kinetic. Potency, µM (doses to about 114 µM), for the others: top-dose activity change, negative = inhibition, most hits filed as inhibitors. actives 1.3% (n = 340,000). AID 485314; further: potency means the concentration at half of the fitted maximal effect; on the % scale 0 is the no-effect control and ±100 the full control effect
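10 nM enzyme + cpd, 15 min RT; start with substrate 50 nM final; read 0 min and after 10 min RT. Corrected, normalized data; 4-parameter Hill curve fit.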
Pol eta inh: DNA polymerase eta (human) inhibition. recombinant Pol eta, fluorescent DNA replication assay. Potency, µM (titrated, usually from 114 µM), for the others: at the highest dose activity change, negative = inhibition, most hits filed as inhibitors. Q9Y253. actives 1.2% (n = 390,000); further: potency means the concentration at half of the fitted maximal effect; on the % scale 0 is the no-effect control and ±100 the full control effect
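Fluorescent replication assay: 50 nM final substrate added after a 15 min room-temperature compound preincubation with 10 nM enzyme. Signal taken at 0 min and again at 10 min.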
Pol kappa inh: blocks human DNA polymerase kappa activity; Q9UBT6; purified Pol kappa, fluorescent DNA synthesis assay, 10 min; Potency, µM (series often up to 107 µM), inactives show top-dose activity, negative = inhibition, usual class: inhibitors; actives 0.53% (n = 400,000); AID 588579; further: potency means the concentration at half of the fitted maximal effect; on the % scale 0 is the no-effect control and ±100 the full control effect
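50 nM final substrate added after 15 min RT preincubation of 10 nM Pol kappa with compound; fluorescence read at 0 and 10 min.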
POLI inh: DNA polymerase iota (human) inhibition | Potency, µM (top dose mostly 115 µM), without a hit: at the top dose activity, negative = inhibition, usual class: inhibitors | AID 588590 | Q9UNA4 | actives 1% (n = 390,000) | Pol iota fluorescent replication assay, 10 min; further: potency means the concentration at half of the fitted maximal effect
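Pol iota at 10 nM preincubated 15 min with compounds at room temperature; reaction started with fluorescent substrate, 50 nM final. Fluorescence read kinetically at 0 and 10 min; buffer-only wells as negative control.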
* marks the source's active call; other numbers are inactive results; ? = inconclusive; . = no result given; [ ] = remark or other dose. The list is not random: actives were taken first. Their share in the collection is about 2.9%. Unless noted, the call rests on the fitted dose curve; in most records, active means well fitted inhibition curve with a large enough effect; inconclusive means small, poorly fitted or top-dose-only effect, or another doubt; inactive means no such curve, though single readings can be large or run the other way.

SMILES	12-LOX inh	PI5P4K alpha inh	POLB inh	Pol eta inh	Pol kappa inh	POLI inh
O=C(c1cc2ccccc2[nH]1)N1CCNc2cnc(Nc3ccccc3)nc2C1	8%[176 µM]	.	.	.	.	.
Cc1c(Cl)cccc1-n1c2c(c(=O)[nH]c1=O)CN(CCc1ccccc1)CN2	-6%	.	.	.	.	.
Cc1cccc(N2CCN(c3ccc4cc(S(=O)(=O)N5CCC(C)CC5)ccc4n3)CC2)c1C	50µM*	.	-25%	-18%	-10%	8%
CCCCOc1ccc(C2OC34CCCCC3C(C#N)(C#N)C2(C#N)C(=N)O4)cc1 (configuration not stated)	.	-25	1%	?	-34%	16µM*
COc1cc(/C=C/C(=O)OC[C@H]2O[C@H](OC3(CO)OC(CO)C(O)C3O)[C@H](O)[C@@H](O)[C@@H]2O)ccc1O (some centres not stated)	0%	0	.	2%	-6%	4%
Cc1ccc(-c2csc3nc[nH]c(=S)c23)cc1	35µM*	-13	0%	-23%	0%	16%
Cc1ccc(C(=O)Nc2ccc(F)cc2)o1	-22%	1	?	-13%	-14%	-1%
CN(C)c1ccc(C=c2c3ccccc3n3c2c2ccccc2[n+]3C)cc1	5µM*	-75*	.	?	-19%	?
COC(=O)c1cc(-c2ccco2)nc2c(Cl)cccc12	22µM*	.	.	.	.	.
CCc1nc(CN2C(=O)COc3ccc(S(=O)(=O)NC4CCCCCCC4)cc32)no1	-37%	.	.	.	.	.
Clc1ccc2nc(-c3ccccc3)c(Cc3ccsc3)n2c1	.	-22	.	.	.	.
NCC(Cc1ccccc1F)c1ccccc1 (configuration not stated)	1%	.	.	.	.	.
Cc1ccc(/C=N/NS(=O)(=O)c2ccc([N+](=O)[O-])cc2)o1	-10%	1	-13%	-8%	-12%	1%
CS(=O)(=O)Nc1cccc(-c2cc(NCc3ccccc3)ncn2)c1	11µM*	.	.	.	2%[60.1 µM]	.
NC(=O)C1CCC(NC(=O)C2(c3cccc(Cl)c3)CCC2)CC1 (configuration not stated)	-35%	.	.	.	.	.
CC[Si](C)(CC)COC(=O)CCC[N+](C)(C)C	28µM*	.	.	.	.	.
COc1ccc(CN2CCNC(=O)C2CC(=O)NC2CCCCCC2)c(C)c1C (configuration not stated)	32µM*	-4	-23%	-20%	-9%	16%
O=C(NC(=S)NCc1ccccc1)c1ccccc1	40µM*	10	7%	-22%	-3%	31%
CC(NC(=O)Cn1ncc(Cl)c(Cl)c1=O)C12CC3CC(CC(C3)C1)C2 (configuration not stated)	.	-64*	?	?	-5%	?
COc1ccc2c(c1)c1ccc3c(c1n2C)C(=O)C=CC3=O	0.71µM*	-74*	19%	-4%	3%	18µM*
COc1ccc(OC)c(N(CC(=O)NCCSCc2ccco2)S(=O)(=O)c2ccccc2)c1	-22%	1	-18%	-10%	-12%	16%
COc1ccc(OCC(O)CN2CCN(c3ccc(OC)cc3)CC2)cc1 (configuration not stated)	?	1	12%	-12%	-7%	16%
N#Cc1c(NC(=O)c2ccc([N+](=O)[O-])o2)sc2c1CCC2	-18%	-3	20µM*	?	?	?
CC[n+]1ccccc1/C=C1\Sc2ccc(C)cc2N1C	40µM*	0	71µM*	-9%	3%[60.1 µM]	?
C=CCN(CC=C)Cc1ccc(OCc2ccccc2)c(OC)c1	-51%	.	.	.	.	.
SMILES	12-LOX inh	PI5P4K alpha inh	POLB inh	Pol eta inh	Pol kappa inh	POLI inh
CCn1c(O)c(C=Nc2ccccc2)sc1=S	?	3	-16%	-16%	0%	55%
CC1CCC(Nc2ccc3cc(S(=O)(=O)N4CCCC4)ccc3n2)CC1 (configuration not stated)	8.9µM*	.	.	.	.	.
O=C(Cc1cccc2ccccc12)NC(=S)Nc1cccc(C(=O)O)c1	35µM*	-6	?	-18%	-7%	52%
Cc1ncsc1CN1C[C@@H](NC(=O)c2cccnc2)C[C@H]1CO	14µM*	.	.	.	.	.
Cc1nn2c(c1-c1ccccc1C(C)C)N(CCC(C)C)CCC2	50µM*	.	.	.	.	.
COC(=O)c1cc(-c2ccccc2)nc2ccccc12	10%	.	.	.	.	.
CCOCCCNC(=O)C(NC(=O)C1CCC(C)CC1)C(C)CC (configuration not stated)	6%	.	.	.	.	.
O=C(CCc1ccccc1)NNC(=O)Nc1cccc(Cl)c1	472%	7	90%	-10%	-2%	-3%
COc1ccc2[nH]c3c(=O)n(Cc4ccc(C(=O)N5CCC(C(N)=O)CC5)cc4)c(=S)[nH]c3c2c1	?	-59*	2%	-27%	-11%	7%
O=C(Nc1ccccc1Cl)c1nc2ccccc2nc1N1CCOCC1	14%	.	.	.	.	.
COc1ccc(CNC(=O)c2cc3cc(C)ccc3[nH]2)cc1	-30%	.	.	.	.	.
C/C(CC(=O)Nc1ccc(Cl)c(Cl)c1)=N\NC(N)=S	1µM*	2	10%	-6%	-4%	22%
Cc1ccc(S(=O)(=O)Cn2nnnc2C(CC(C)C)N2CCN(C(=O)c3ccco3)CC2)cc1 (configuration not stated)	-27%	-7	3%	?	-8%	-16%
CC(C)c1ccc(NC(=O)c2ccc3c(c2)NC(=O)CS3)cc1	-27%	.	.	.	.	.
N#Cc1cc(NC(=O)C2CC2)ccc1OCC(F)(F)F	-25%	.	.	.	.	.
COc1ccc2c(c1)CSC(c1ccccc1)C2=O (configuration not stated)	35µM*	-16	.	-15%	.	.
Cc1nc([C@@H]2CN(S(=O)(=O)C(C)C)C[C@H]2C(N)=O)n[nH]1	50µM*	.	.	.	.	.
CCCn1c(-c2ccc(OC)cc2)nc2c(=O)n(C)c(=O)[nH]c21	4%	-51*	0%	-20%	-3%	8%
N#CC(C#N)=C1C=CC=CN1/C(=C\c1ccco1)C(=O)c1ccc(Br)cc1	?	4	-7%	-26%	-4%	-17%
COc1ccc(OCC(=O)NC(=S)Nc2ccc(S(=O)(=O)Nc3cc(OC)nc(OC)n3)cc2)cc1	?	-3	6%	-8%	-15%	-9%
CS(=O)(=O)N1N=C(c2ccc(Cl)cc2)CC1c1ccccc1 (configuration not stated)	7%	.	.	.	.	.
Cc1cccc(C)c1NC(=O)c1oc2ccc3c(c2c1C)C(=O)CC(C)(C)O3	-13%	.	32%	-5%	-4%	11%
Cc1ccc(C(=O)O)cc1NC(=S)NC(=O)c1ccc(-c2ccc(Cl)cc2)o1	2µM*	2	23%	50µM*	-12%	-9%
CCOc1ccc(NC2=CC(=O)C(=O)c3ccccc32)cc1	-19%	-2	.	40µM*	-4%	35µM*
CCOC(=O)c1ccc(NC(=O)c2c(NCc3sccc3C)sc3c2CCCCC3)cc1	11µM*	.	?	-27%	-8%[60.1 µM]	?
CC(NC(=O)Cc1ccccc1)c1ccccc1 (configuration not stated)	0%	0	30%	-9%	-11%	14%
Cc1c(O)ccc2c(CN3CCN(Cc4ccccc4)CC3)cc(=O)oc12	-10%	0	-2%	-8%	8%	14%

Compound activity as filed in PubChem.
